PG9 binder: small molecules binding HIV-1 gp120 antibody PG9 | TR-FRET gp120-PG9 antibody binding | 0.43% of 360,000 active | AID 624416 | inhibition, % at 6.7 µM; in the data active = inhibition above about 8.5%
bovine MsrA act: activates bovine MsrA enzyme; AID 602163; 0.3% of 360,000 active; activation, % at 10.6 µM; purified bovine MsrA, absorbance read-out; in the data active = activation above about 7.5%
sPLA2-III inh: Blocks human group III sPLA2 activity. Q9NZ20. QFRET BODIPY PC-A2 liposome hydrolysis, fluorescence. inhibition, % at 12.2 µM. 0.56% of 370,000 active;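 active = inhibition above mean plus 3 SD of compounds lying within the high and low control bounds, cut at about 19% in these data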
Target sequence (Q9NZ20 whole entry, looked up): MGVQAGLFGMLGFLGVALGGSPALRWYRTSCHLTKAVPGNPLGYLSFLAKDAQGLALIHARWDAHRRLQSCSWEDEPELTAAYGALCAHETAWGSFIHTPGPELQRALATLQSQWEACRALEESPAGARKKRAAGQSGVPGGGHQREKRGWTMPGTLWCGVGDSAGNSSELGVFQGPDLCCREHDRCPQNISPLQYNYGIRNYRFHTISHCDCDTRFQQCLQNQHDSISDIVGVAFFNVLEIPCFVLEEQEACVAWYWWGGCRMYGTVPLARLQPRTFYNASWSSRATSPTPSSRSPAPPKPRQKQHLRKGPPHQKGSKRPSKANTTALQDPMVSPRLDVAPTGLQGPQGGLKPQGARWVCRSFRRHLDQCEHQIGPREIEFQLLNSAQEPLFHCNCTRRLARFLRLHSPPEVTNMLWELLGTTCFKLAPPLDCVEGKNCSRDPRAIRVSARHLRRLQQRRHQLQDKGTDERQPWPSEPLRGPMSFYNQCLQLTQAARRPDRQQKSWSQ
MsrA inhibitor: inhibitors of bovine MsrA. 0.75% of 360,000 active. AID 651718. inhibition, % at 15.5 µM. purified bovine MsrA, absorbance read-out; in the data active = inhibition above about 4.5%
rCAG RNA binder: r(CAG) repeat RNA binding; inhibition, % at 3 µM; TO-PRO-1 dye displacement fluorescence; 1.3% of 370,000 active;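 active = inhibition above the plate cutoff, the mean of all test compounds on that plate plus 3 SD, cut at about 35% in these data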;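 also: higher means more dye released from RNA so lower well fluorescence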
Numbers stand for hits; n = inactive; x = no result shown. Hits are enriched below; roughly 3.2% of the tested compounds scored in any of these assays.

SMILES | PG9 binder | bovine MsrA act | sPLA2-III inh | MsrA inhibitor | rCAG RNA binder
CCC1=NN2C(=N)/C(=C/c3cc(C)n(Cc4ccccc4)c3C)C(=O)N=C2S1 | n | n | n | n | n
O=C(/C=C/c1ccccc1)Nc1ccc2c(c1)OCCO2 | n | n | n | n | n
O=C(O)CN1C(=O)/C(=C/c2cccc(Cl)c2)Oc2ccccc21 | n | n | n | n | 52.2
CCc1nnc(NC(=O)CSc2nc3[nH]c(=O)cc(O)c3s2)s1 | n | n | n | n | n
O=C(N[C@H]1C[C@@H]2O[C@H](CO)CC[C@@H]2O[C@@H]1CCc1ccc(-c2cccnc2)cc1)c1cccc(F)c1 | x | x | n | x | n
COc1cc(/C=N/NC(=O)c2cccc(NC(=O)c3ccccc3)c2)ccc1O | n | n | n | 4.6 | n
Cc1ccc(NC(=O)/C=C/c2ccco2)nc1 | n | n | n | 5.0 | n
COc1cc(C(=O)NCc2ccc(-c3nc4ccccc4o3)cc2)cc(OC)c1OC | 11.4 | n | n | n | n
CCSc1n[nH]c(=S)s1 | n | 8.5 | n | n | n
COc1ccccc1N=Nc1nc(-c2ccccc2)c(-c2ccccc2)[nH]1 | n | n | n | n | n
COc1ccc(C(=O)CSc2nnc(-c3cccs3)o2)cc1OC | x | x | n | x | n
O=C(CNS(=O)(=O)c1ccc(Br)s1)N1CCN(c2ccccn2)CC1 | x | x | n | x | n
C=CCN1C(=O)[C@@H](CC(=O)NCc2cccs2)[C@]2(C(=O)OC)CCCCC=C12 | x | x | n | x | n
CC(/C=N/n1c(COc2ccccc2)n[nH]c1=S)=C\c1ccccc1 | n | n | n | n | 40.9
Fc1ccccc1/C=N/n1c(C2CCCCC2)n[nH]c1=S | n | n | n | n | n
COc1ccc(/C=N/NC(=O)c2ccc(NC(=O)c3cccc([N+](=O)[O-])c3)cc2)c(C(=O)O)c1OC | n | n | n | 4.6 | n
COc1cc(-c2nnc(-c3cccnc3)o2)cc(OC)c1OC | n | n | n | n | n
O=C(O)c1cc(-c2ccc3ccccc3n2)nc2ccccc12 | n | n | n | n | n
COc1cccc(C2CC=C(C(=O)O)CN2S(=O)(=O)c2ccc(C)cc2)c1 (centres undefined) | x | x | n | x | n
COc1ccc(CN2CN3Cc4cc(F)ccc4C3CS2(=O)=O)cc1 (centres undefined) | x | x | n | x | n
COc1ccc(/C=C/C(=O)Nc2ccc(S(=O)(=O)Nc3cc(C)nc(C)n3)cc2)cc1OC | n | n | n | n | n
CCOP(=O)(OCC)c1ccc2c(c1)C(=O)c1ccccc1-2 | x | x | n | x | x
O=C(NN=Cc1ccc(F)c(F)c1)c1ccc(NS(=O)(=O)c2cccs2)cc1 | n | n | n | n | n
CCOC(=O)c1cc2ccc(OC)cc2oc1=O | n | n | n | 4.6 | n
O=C(CSc1nc2ccccc2nc1SCC(=O)N1CCCCC1)N1CCCCC1 | 22 | n | n | n | n
SMILES | PG9 binder | bovine MsrA act | sPLA2-III inh | MsrA inhibitor | rCAG RNA binder
CCC[C@H]1[C@@H](OC(=O)NCc2cccc(Cl)c2)CC[C@@]23CCCN2C(=O)CCC[C@@H]13 | x | x | n | x | x
C#CCNC(=O)CSCc1nc(-c2ccc(OCC)cc2)oc1C | x | x | n | x | x
Oc1ccc(Nc2nc(-c3ccccc3O)nc3ccccc23)cc1 | n | n | n | n | 43.4
CCOC(=O)C(=O)N/N=C/c1ccc(F)cc1 | n | n | n | n | n
Cc1ccccc1Nc1n[nH]c(C)c1[N+](=O)[O-] | n | n | n | n | n
Oc1ccc2c(c1)c1c3n2CCNC3CCC1 (centres undefined) | x | n | x | x | x
O=C(Cc1nnc(NC(=O)Nc2ccccc2)s1)Nc1ccccc1 | n | n | n | n | n
CCOC(=O)c1nc(NNC(=O)c2ccc([N+](=O)[O-])cc2)sc1C | n | n | n | n | 36.8
Cn1c(=O)[nH]c(=O)c2c1nc(SCCN1CCOCC1)n2CCCc1ccccc1 | 18.8 | n | n | n | n
O=C(O)CCCCCCCCCCCc1ccccc1 | n | n | n | n | 36
Cc1ccc(OCCCCN2CCCCC2)c(C)c1 | n | n | n | n | n
O=C(CSc1nc2ccccc2[nH]1)NN=Cc1ccccc1C(=O)O | x | x | n | x | n
CCN(C(=O)C(C)OC(=O)c1nn(-c2ccccc2C(F)(F)F)cc1O)c1ccccc1 (centres undefined) | n | n | n | n | n
N=c1c(S(=O)(=O)c2ccc(Br)cc2)cc2c(=O)n3ccccc3nc2n1Cc1ccco1 | n | n | n | n | n
CCOc1cc(/C=C2\SC(=N)N(c3nonc3N)C2=O)ccc1OCCN1CCOCC1 | n | n | n | n | 40.1
Cc1ccc(NS(=O)(=O)c2cc(N)ccc2Cl)c(C)c1 | n | n | n | n | n
CCOC(=O)C1CCN(C(C(=O)NC2CCCCC2)c2ccc(OC)cc2)CC1 (centres undefined) | n | n | n | n | n
C=CCNC(=S)Nc1sc2c(c1C(=O)OCC)CC(C)(CC)OC2 (centres undefined) | n | n | n | 4.6 | n
CS(=O)(=O)c1nc(-c2ccccc2)c(-c2ccccc2)[nH]1 | n | n | n | n | n
COc1ccccc1NC(=O)COC(=O)c1cc2ccccc2cc1O | n | n | n | n | n
CCCN1CCN(c2ccc([N+](=O)[O-])cc2C#N)CC1 | n | n | n | n | n
O=C(Nc1nnc(CSCc2ccccc2F)s1)c1cccc([N+](=O)[O-])c1 | n | n | n | n | 45.6
CCC[n+]1c2ccccc2cc2ccccc21 | n | n | 29.3 | n | n
CNc1ccc(C=C2C=Cc3ccccc32)cc1 | n | n | 25 | n | n
O=C(N/N=C/c1ccc(N2CCOCC2)cc1)c1cccs1 | n | n | n | 4.6 | n
SMILES | PG9 binder | bovine MsrA act | sPLA2-III inh | MsrA inhibitor | rCAG RNA binder
COc1cc(C)c(C(=O)Oc2cc(C)c(C(=O)O)c(O)c2)c(O)c1 | n | n | n | n | 34.7
CC1(CC(=O)N/N=C/c2ccc(-c3ccc(C(=O)O)cc3)o2)OCCO1 | n | n | n | 9.0 | n
COCCCNC(=O)[C@@H](Cc1ccccc1)NC(=O)[C@H]1O[C@@H](n2ccc(=O)[nH]c2=O)[C@H](O)[C@@H]1O | n | x | n | n | n
O=c1cc(O)c2sc(Nc3ccc(F)c(Cl)c3)nc2[nH]1 | n | n | n | n | 35.1
CCOC(=O)c1nn(-c2ccc(F)cc2)c(=O)c2c(N)scc12 | n | n | n | n | n
CCCCC1=CC2=C(c3ccco3)C(=O)C(C)(OC(=O)c3ccc(OC)cc3)C(=O)C2=CN1c1ccc(OC)cc1 (centres undefined) | 11.0 | n | n | n | n
COc1ccc(-c2nc3ncccc3o2)cc1NC(=O)c1ccco1 | n | n | n | 4.6 | n
